Experimental data from PubChem BioAssay (NCI).
The panel holds about 79,000 compounds, 15% with a hit somewhere; the sample as a whole holds those more often. Activity calls are given as the source filed them. Rule as the data show it: active = growth inhibition above about 70%; inactive = the rest.

Key:
[1] = NCI Yeast Anticancer Drug Screen. Data for the rad52 strain (AID 147);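 also: 0% = growth of vehicle-treated control cultures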; conditions: S. cerevisiae rad52 mutant growth inhibition, stronger effect = higher value
Procedure, shortened: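 Measured: yeast growth inhibition. System: strain with a defined DNA damage repair alteration. Reference: vehicle-treated control cultures.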

[2] = NCI Yeast Anticancer Drug Screen. Data for the wt1 strain (AID 149);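 also: 0% = growth of vehicle-treated wt1 cultures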; conditions: S. cerevisiae wt1 strain (SPY 50644) growth inhibition, stronger effect = higher value
Procedure, shortened: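 wt1 strain grown with compound or vehicle; inhibition taken from the growth difference.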

[3] = NCI Yeast Anticancer Drug Screen. Data for the rad50EPP+ strain (AID 151);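 also: 0% = growth of vehicle-treated control cultures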; conditions: S. cerevisiae rad50 mutant strain, stronger effect = higher value
Procedure, shortened: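 One strain with a rad50 alteration (rad50EPP+) was compound-treated, its growth then compared to that of vehicle controls.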

[4] = NCI Yeast Anticancer Drug Screen. Data for the rad50 strain (AID 155);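 also: 0% = growth of vehicle-only cultures of the same strain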; conditions: S. cerevisiae rad50 strain growth inhibition, stronger effect = higher value
Procedure, shortened: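 DNA repair mutant yeast, compound exposure, growth read-out; inhibition is taken relative to vehicle.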

[5] = NCI Yeast Anticancer Drug Screen. Data for the mec2-1 strain (AID 157); conditions: S. cerevisiae mec2-1 strain, stronger effect = higher value
Procedure, shortened: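 Test agents were screened against the mec2-1 yeast strain, with defined DNA repair or cell cycle alteration. Growth was scored as inhibition against vehicle-only controls.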

[6] = NCI Yeast Anticancer Drug Screen. Data for the rad14 strain (AID 159);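 also: 0% = growth of vehicle-treated control cultures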; conditions: S. cerevisiae rad14 strain growth inhibition, stronger effect = higher value
Procedure, shortened: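 DNA repair-defective yeast, compound-exposed; % growth inhibition derived by comparison with vehicle-treated controls.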

[7] = NCI Yeast Anticancer Drug Screen. Data for the sgs1 mgt1 strain (AID 161);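 also: 0% = growth of cultures given vehicle only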; conditions: S. cerevisiae sgs1 mgt1 strain, stronger effect = higher value
Procedure, shortened: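 Genetically altered yeast, compound exposure, growth inhibition relative to vehicle.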

[8] = NCI Yeast Anticancer Drug Screen. Data for the CLN2oe strain (AID 163);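 also: 0% = growth of vehicle-only control cultures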; conditions: S. cerevisiae CLN2oe strain, stronger effect = higher value
Procedure, shortened: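 Here, growth inhibition in a cell-cycle-altered yeast strain after compound exposure was quantified against vehicle control growth.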

[9] = NCI Yeast Anticancer Drug Screen. Data for the cln2 rad14 strain (AID 165);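 also: 0% = growth equal to vehicle treated cultures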; conditions: S. cerevisiae cln2 rad14 strain, stronger effect = higher value
Procedure, shortened: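 Growth of compound-exposed yeast (cln2 rad14 genotype) measured and expressed as inhibition relative to vehicle.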

[10] = NCI Yeast Anticancer Drug Screen. Data for the bub3 strain (AID 167); conditions: S. cerevisiae bub3 mutant strain, stronger effect = higher value
Procedure, shortened: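 In this screen, a yeast mutant lacking normal mitotic checkpoint function is challenged with compound. Relative growth versus vehicle gives the inhibition value.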

[11] = NCI Yeast Anticancer Drug Screen. Data for the wt2 strain (AID 169);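 also: 0% = growth of vehicle-treated yeast cultures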; conditions: S. cerevisiae wt2 strain growth inhibition, stronger effect = higher value
Procedure, shortened: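 Genetically defined yeast strains from a DNA-repair/cell-cycle panel were used. Compound-exposed yeast growth was measured, and the inhibition was calculated relative to vehicle treatment.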

[12] = NCI Yeast Anticancer Drug Screen. Data for the mlh1 strain (AID 171);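 also: 0% = growth of vehicle-treated control cultures of the same strain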; conditions: S. cerevisiae mlh1 strain growth inhibition, stronger effect = higher value
Procedure, shortened: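 Here the genetically defined yeast mutant is grown with each compound, and the extent to which its growth falls below that of vehicle-exposed cells is reported.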

[13] = NCI Yeast Anticancer Drug Screen. Data for the sgs1 strain (AID 173);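 also: 0% = growth of vehicle-only control cultures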; conditions: S. cerevisiae sgs1 mutant, stronger effect = higher value
Procedure, shortened: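 Relative growth inhibition, referenced to vehicle, was determined in a yeast strain with a defined alteration affecting DNA damage repair or cell cycle control after compound exposure.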

[14] = NCI Yeast Anticancer Drug Screen. Data for the mlh1 rad18 strain (AID 175); conditions: S. cerevisiae mlh1 rad18 strain growth inhibition, stronger effect = higher value
Procedure, shortened: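 In this whole-cell yeast screen, a strain with altered DNA damage repair is challenged with compound, and its growth is measured against matched vehicle-treated controls.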

[15] = NCI Yeast Anticancer Drug Screen. Data for the rad18 strain (AID 177); conditions: S. cerevisiae rad18 mutant growth inhibition, stronger effect = higher value
Procedure, shortened: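 Screen uses a yeast strain with a defined lesion in DNA damage repair; compound effect is read as loss of growth compared to untreated vehicle cultures.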

[16] = at 5.0 µM (retest, dose inferred, filed as 0.5)
[17] = at 50.0 µM (retest, dose inferred, filed as 5.0)

Measured: growth inhibition

COc1ccc(N=Nc2ccc3oc(=O)c(C(=O)Nc4ccccc4)cc3c2)cc1
inactive: [1]; at 1.2 µM -19% | [1]; at 3.7 µM -2% | [2]; at 1.2 µM -4% | [2]; at 3.7 µM 2% | [2]; at 11.0 µM 67% | [3]; at 1.2 µM 6% | [3]; at 3.7 µM 45% | [4]; at 1.2 µM -2% | [4]; at 3.7 µM 7% | [4]; [16] 0% | [5]; at 1.2 µM -18% | [5]; at 3.7 µM 12% | [5]; [16] -12% | [6]; at 1.2 µM 4% | [6]; at 3.7 µM 25% | [7]; [16] 12% | [7]; [17] 48% | [8]; at 1.2 µM -12% | [8]; at 3.7 µM -10% | [8]; at 11.0 µM 48% | [9]; [16] -19% | [10]; at 1.2 µM -11% | [10]; at 3.7 µM 3% | [10]; [16] 29% | [11]; at 1.2 µM 1% | [11]; at 3.7 µM 14% | [12]; at 1.2 µM 25% | [12]; at 3.7 µM 31% | [13]; at 1.2 µM -9% | [13]; at 3.7 µM 18% | [14]; [16] 39% | [15]; at 1.2 µM -7% | [15]; at 3.7 µM 5%
active: [1]; at 11.0 µM 85% | [1]; at 33.0 µM 96% | [1]; at 100.0 µM 95% | [2]; at 33.0 µM 96% | [2]; at 100.0 µM 94% | [3]; at 11.0 µM 83% | [3]; at 33.0 µM 94% | [3]; at 100.0 µM 95% | [4]; at 11.0 µM 89% | [4]; at 33.0 µM 96% | [4]; [17] 95% | [4]; at 50.0 µM 87.7% | [4]; at 100.0 µM 96% | [5]; at 11.0 µM 82% | [5]; at 33.0 µM 97% | [5]; [17] 97% | [5]; at 50.0 µM 91.3% | [5]; at 100.0 µM 95% | [6]; at 11.0 µM 96% | [6]; at 33.0 µM 97% | [6]; at 100.0 µM 97% | [7]; at 50.0 µM 87.2% | [8]; at 33.0 µM 95% | [8]; at 100.0 µM 92% | [9]; [17] 95% | [9]; at 50.0 µM 85.3% | [10]; at 11.0 µM 71% | [10]; at 33.0 µM 96% | [10]; [17] 96% | [10]; at 50.0 µM 90.5% | [10]; at 100.0 µM 95% | [11]; at 11.0 µM 81% | [11]; at 33.0 µM 96% | [11]; at 100.0 µM 96% | [12]; at 11.0 µM 92% | [12]; at 33.0 µM 96% | [12]; at 100.0 µM 91% | [13]; at 11.0 µM 93% | [13]; at 33.0 µM 97% | [13]; at 100.0 µM 96% | [14]; [17] 95% | [14]; at 50.0 µM 85.7% | [15]; at 11.0 µM 84% | [15]; at 33.0 µM 95% | [15]; at 100.0 µM 96%
